IL1B secr inh = inflammasome signaling inhibition, IL-1 beta readout | THP-1 LPS/ATP IL-1B secretion, AlphaLISA, 16 h; stronger effect = lower value | activity change, % at 57.5 µM | 360,000 tested, 4.7% active | AID 743279; in the data active = activity change below about -50%; inconclusive = mostly about -30% to -49%
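Secreted IL-1B measured by AlphaLISA bead assay after 16 h compound exposure of THP-1 cells; compounds (final up to 57.5 uM) added 1 h before LPS (250 ng/mL) and ATP (1.25 mM) stimulation; lower signal means less secretion.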
ELG1 DNA repair = ELG1-dependent DNA repair inhibition; 330,000 tested, 2.3% active; Potency, µM (doses to about 46.1 µM), without a hit: at the top dose activity change, negative = inhibition, actives largely listed as inhibitors; HEK293T ELG1-luciferase reporter, luminescence, 16 h; DNA damage induced by 5-fluorouridine; note: potency is the fitted concentration of half-maximal effect; nearly all actives have a fitted effect of over 55% in size
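Overnight (16 hr) co-exposure of 2,000 cells/well to 5-fluorouridine and compound at 37 °C preceded detection. Luciferase was quantified via ONE-Glo luminescence; loss of signal denotes inhibition.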
Gal4-VP16 FLuc = counter-screen for ROR gamma inhibitors: Gal4-VP16 reporter; Drosophila S2 Gal4-VP16 UAS-luciferase, luminescence, 20 h; 310,000 tested, 3.5% active; Potency, µM (titrated, usually from 53.6 µM), for inactives: at the top dose activity, negative = inhibition, actives largely listed as inhibitors;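 note: Gal4-VP16 expression switched on by copper sulfate through the metallothionein promoter; potency is the fitted concentration of half-maximal effect; nearly all actives have a fitted effect of over 50% in size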
RORg inh = blocks mouse ROR gamma transcriptional activity. Potency, µM (doses to about 53.6 µM), for inactives: at the top dose activity change, negative = inhibition, actives largely listed as inhibitors. Drosophila S2 Gal4-RORgamma UAS-luciferase reporter, 20 h. AID 2551. 310,000 tested, 5.4% active; note: potency is the fitted concentration of half-maximal effect; nearly all actives have a fitted effect of over 60% in size
Target sequence (P51450 whole entry, looked up, the tested form may be a part): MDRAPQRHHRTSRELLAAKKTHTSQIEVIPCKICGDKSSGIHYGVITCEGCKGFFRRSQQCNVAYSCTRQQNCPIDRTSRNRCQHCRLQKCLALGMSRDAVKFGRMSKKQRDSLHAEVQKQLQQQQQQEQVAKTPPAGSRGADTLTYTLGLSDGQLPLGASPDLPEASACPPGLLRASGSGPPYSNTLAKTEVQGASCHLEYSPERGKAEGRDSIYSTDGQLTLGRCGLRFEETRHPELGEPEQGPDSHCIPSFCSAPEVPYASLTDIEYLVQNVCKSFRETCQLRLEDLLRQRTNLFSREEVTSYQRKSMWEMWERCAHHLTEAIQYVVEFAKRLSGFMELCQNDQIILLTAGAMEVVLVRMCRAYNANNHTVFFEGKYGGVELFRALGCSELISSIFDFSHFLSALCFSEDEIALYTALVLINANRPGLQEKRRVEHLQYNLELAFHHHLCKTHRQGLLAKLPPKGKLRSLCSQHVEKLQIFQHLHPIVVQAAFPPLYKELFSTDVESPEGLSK
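Stable Schneider cell line, Gal4 DNA-binding domain fused to ROR gamma, UAS-luciferase. Cmpd 1 hr RT → CuSO4 700 uM final → 20 hr RT → luciferase reagent 10 min → luminescence.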
DT40 TDP1 no CPT = qHTS for Inhibitors of human tyrosyl-DNA phosphodiesterase 1 (TDP1): qHTS in cells in absence of CPT; 420,000 tested, 15% active; DT40 Tdp1-/- hTDP1 cells, no CPT, ATP luminescence, 48 h; Potency, µM (titrated, usually from 46.2 µM), inactives show at the top dose activity change, negative = growth inhibition, actives largely listed as inhibitors; note: potency is the fitted concentration of half-maximal effect; nearly all actives have a fitted effect of over 55% in size
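Stably hTDP1-transfected Tdp1-null chicken DT40 cells were treated with library compounds minus camptothecin and grown for at least 48 hr at 37 °C, after which cellular ATP was quantified by luminescence.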
DT40 TDP1 CPT = growth inhibition of DT40 Tdp1-/-;hTDP1 cells with camptothecin (screen for TDP1 inhibitors); 420,000 tested, 12% active; chicken DT40 Tdp1-/-;hTDP1 cells + 20 nM CPT, ATP luminescence, 48 h; Potency, µM (highest dose often 46.2 µM), for inactives: top-dose activity change, negative = growth inhibition, most hits filed as inhibitors; AID 686979; note: potency is the fitted concentration of half-maximal effect; nearly all actives have a fitted effect of over 55% in size
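Cell growth measured by CellTiter-Glo luminescence after a minimum 48 h, 37 C compound exposure with 20 nM CPT in Tdp1-knockout DT40 cells stably expressing hTDP1, seeded 400/well; qHTS titration format.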
An asterisk follows results filed as active; [ ] = remark or other dose. Most compounds without a hit are left out; they make up all but 21% or so of the library. Unless noted, calls come from the whole dose curve; as a rule, active = well fitted curve in the direction sought with a large enough effect; inconclusive = small, poorly fitted or top-dose-only effect, or another doubt; inactive = no such curve, though single readings can be large; an effect the other way counts as inactive or inconclusive. % is set by controls: 0 for no effect and ±100 for the full control effect.

`CC(=O)Nc1ccc(NC(=O)C(C)OC(=O)C23CC4CC(CC(Cl)(C4)C2)C3)cc1` (stereo not given) gave IL1B secr inh -3, ELG1 DNA repair -4%, DT40 TDP1 no CPT inconclusive and DT40 TDP1 CPT 3%.
CCOC(=O)C1(C)CCCCCN1C(=O)/C=C/c1ccccc1 (stereo not given) was read as IL1B secr inh 21, DT40 TDP1 no CPT 16µM* and DT40 TDP1 CPT 16µM*.
Cc1ccccc1Cn1c(NC2CCCC2)nc2c1c(=O)[nH]c(=O)n2C was read as IL1B secr inh 0, ELG1 DNA repair 12%, DT40 TDP1 no CPT 12% and DT40 TDP1 CPT 3%.
O=C(c1ccc(Cl)cc1)N(c1ccccn1)C1CCCCC1 was read as IL1B secr inh -1, ELG1 DNA repair -7%, Gal4-VP16 FLuc -6%, RORg inh -4%, DT40 TDP1 no CPT 26µM* and DT40 TDP1 CPT -30%.
Screening c1ccc2c(-c3nnc4n3CCCCC4)c[nH]c2c1 returned IL1B secr inh -4, ELG1 DNA repair -26%, Gal4-VP16 FLuc -4%, RORg inh 9%, DT40 TDP1 no CPT -16% and DT40 TDP1 CPT inconclusive.
O=C(NCC(=O)N1CCC(Cc2ccccc2)CC1)c1ccccc1F was read as IL1B secr inh inconclusive, DT40 TDP1 no CPT 21µM* and DT40 TDP1 CPT inconclusive.
Screening Cc1ccc(NS(=O)(=O)c2ccc3c(c2)CCC(=O)N3)cc1 returned IL1B secr inh -12, ELG1 DNA repair 16%, DT40 TDP1 no CPT 1% and DT40 TDP1 CPT 3%.
Screening NC(=O)CC(NC(=O)c1ccc(Br)cc1)c1ccc(N2CCN(c3ccccc3)CC2)c([N+](=O)[O-])c1 (stereo not given) returned IL1B secr inh -29, ELG1 DNA repair inconclusive, Gal4-VP16 FLuc 1%, RORg inh inconclusive, DT40 TDP1 no CPT inconclusive and DT40 TDP1 CPT inconclusive.
For COc1ccc(C(=O)Nc2ccc(Cl)cc2C(=O)NCCN2CCOCC2)cc1 the results were IL1B secr inh -56*, ELG1 DNA repair -9%, Gal4-VP16 FLuc -8%, RORg inh 0%, DT40 TDP1 no CPT -29% and DT40 TDP1 CPT -23%.
O=C(c1cnccn1)N1CCC2(CCCN(c3ccccc3)C2)CC1 was read as Gal4-VP16 FLuc 10%, RORg inh -7%, DT40 TDP1 no CPT inconclusive and DT40 TDP1 CPT -29%.
`O=c1[nH][nH]c(-c2ccccc2O)c1C(C[N+](=O)[O-])c1ccc(Cl)cc1Cl` (stereo not given) gave IL1B secr inh 11, ELG1 DNA repair 3%, Gal4-VP16 FLuc 9%, RORg inh 38%, DT40 TDP1 no CPT inconclusive and DT40 TDP1 CPT inconclusive.
Screening Clc1ccc(-c2csc(NNC3=NCCCCC3)n2)cc1 returned IL1B secr inh -77*, ELG1 DNA repair inconclusive, Gal4-VP16 FLuc inconclusive, RORg inh 5.6µM*, DT40 TDP1 no CPT 16µM* and DT40 TDP1 CPT inconclusive.
Screening CCOC(=O)Cn1c(S(=O)(=O)Cc2ccc(Cl)cc2)nc(-c2ccccc2)c1-c1ccccc1 returned IL1B secr inh -4, ELG1 DNA repair -8%, Gal4-VP16 FLuc 0%, RORg inh 12%, DT40 TDP1 no CPT 16µM* and DT40 TDP1 CPT 18µM*.
Screening O=C(COc1ccccc1[N+](=O)[O-])Nc1ccc(CN2CCOCC2)cc1 returned IL1B secr inh 19, ELG1 DNA repair -2%, Gal4-VP16 FLuc 3%, RORg inh 17%, DT40 TDP1 no CPT -27% and DT40 TDP1 CPT -5%.
CC(=O)N[C@@H](CCCNC(=N)N)C(=O)N[C@H](CC1CCCCC1)C(=O)N[C@@H]1CCC2SC[C@@H](C(=O)N[C@H](CCCNC(=N)N)C(=O)N[C@H](Cc3ccc(Cl)cc3)C(N)=O)N2C1=O (stereo not given in full) was read as Gal4-VP16 FLuc 3% and RORg inh 15%.

Source: PubChem
